# Screening data as filed in PubChem.
# Compounds with a hit are over-represented: about 5.2% of the library has one in this group of screens.
# Tau fluor counter – counter-screen for tau fibril formation inhibitors; tau K18 P301L Alexa594 fluorescence, heparin fibrillization; Potency, µM (top dose mostly 57.7 µM), for inactives: top-dose activity change, negative = decrease; 280,000 compounds, 0.93% hits; AID 1463; note: potency is the fitted concentration of half-maximal effect; nearly all actives have a fitted effect of over 55% in size
#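 Human K18 P301L tau (15 uM unlabeled plus 0.24 uM Alexa 594-labeled, final) in 100 mM sodium acetate pH 7 was mixed with compound and 20 uM heparin and incubated 6 hr at 37 C.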
# Tau FP inhib – blocks human tau fibril formation measured by polarization; Potency, µM (highest dose often 57.7 µM), for the others: at the highest dose activity, negative = inhibition, actives largely listed as inhibitors; K18 P301L tau heparin fibrillization, Alexa594 FP, 6 h; 280,000 compounds, 0.39% hits; P10636; note: potency is the fitted concentration of half-maximal effect; nearly all actives have a fitted effect of over 55% in size
# Target sequence (P10636 561-689 P618L limits assumed): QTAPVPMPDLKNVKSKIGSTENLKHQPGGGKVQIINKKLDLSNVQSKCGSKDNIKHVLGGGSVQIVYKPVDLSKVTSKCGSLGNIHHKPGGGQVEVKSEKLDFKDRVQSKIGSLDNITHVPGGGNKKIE
#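 Recombinant K18 P301L […], labeled with Alexa 594 at 0.24 uM over 15 uM unlabeled; heparin inducer 20 uM final; 37 C, 6 hr; FP endpoint.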
# Tau ThT inhib – tau fibrillization inhibition (ThT binding) | recombinant tau K18 P301L (four-repeat tau fragment), heparin-induced fibrillization, ThT fluorescence | Potency, µM (series often up to 57.4 µM), for the others: at the top dose activity, negative = inhibition, usual class: inhibitors | 270,000 compounds, 2.1% hits | AID 1460; note: potency is the fitted concentration of half-maximal effect; nearly all actives have a fitted effect of over 55% in size
#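 Recombinant human tau K18 fragment […] carrying P301L, 15 uM unlabeled plus 0.24 uM Alexa 594-labeled, was fibrillized with 20 uM heparin in 100 mM sodium acetate pH 7 for 6 hr at 37 C; 30 uM ThT fluorescence read after 1 hr.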
# Coupling enz – coupling enzyme interference in Giardia aldolase counter-screen; 290,000 compounds, 0.67% hits; coupling enzyme system counterscreen, AmpLite Red fluorescence; AID 2472; activity change, negative = inhibition, % at 58.2 µM, hits read low; in the data active = activity change below about -30%
#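 First, compound is pin-transferred into glyceraldehyde-3-phosphate coupling-enzyme reagent at 57.5 uM final and held 10 min at RT. Next, substrate, coupling system and AmpLite Red are added. After 20 min RT, fluorescence (525/598 nm) is read.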
# Sfp inh – blocks B. subtilis Sfp PPTase activity; Q9F4F7; Biochemical Sfp PPTase activity, qHTS; Potency, µM, for inactives: largest response in the series, negative = inhibition, actives largely listed as inhibitors; 310,000 compounds, 3.5% hits;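 note: the enzyme is Sfp with the accession as filed and its product quenches rhodamine fluorescence; potency is the fitted concentration of half-maximal effect; 0% = enzyme reaction without inhibitor and -100% = no enzyme wells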
#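 Fluorescence-quenching assay: 15 nM Sfp-PPTase preincubated 15 min at room temperature with compound, then 5 uM rhodamine-CoA and 12.5 uM BHQ-2-labelled YbbR peptide added. Fluorescence (ex 525/em 598 nm) read at start and after 30 min; difference gives rate.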
# * hit, by the source's call; u = inconclusive; x = no result given; [ ] = dose if it differs, or a comment. Unless noted, calls come from the whole dose curve; as a rule, active = well fitted curve in the direction sought with a large enough effect; inconclusive = small, poorly fitted or top-dose-only effect, or another doubt; inactive = no such curve, though single readings can be large; an effect the other way counts as inactive or inconclusive. Unless noted, % is set by controls: 0 for no effect and ±100 for the full control effect.
SMILES,Tau fluor counter,Tau FP inhib,Tau ThT inhib,Coupling enz,Sfp inh
O=C(NCCCO)c1ccc2nc(-c3ccco3)c(-c3ccco3)nc2c1,4.5µM*[quencher],8.9µM*,5µM*,-29,10µM*
O=C(/C=C/c1cccc(O)c1)c1cccnc1,5%,13%,-15%,0,-26%
COc1ccc(-c2[nH]c(-c3ccc(C)cc3)nc2SCC(=O)NC2CCCC2)cc1,u,7%,u,-8,10%
COC(=O)c1ccccc1NC1CC(=O)N(c2c(C)cccc2C)C1=O (centres undefined),-14%,4%,-15%,-2,28µM*
Cc1cccc2cc(C#N)c(NCCNC(=O)COc3ccccc3)nc12,10%,-1%,20%,-35*,50µM*
O=C1CSC(=Nc2ccc(Cl)cc2)N1,x,x,x,1,23%
COC(=O)C1=C(C)N(Cc2ccccc2)C(=S)N[C@H]1CCc1ccccc1,x,x,x,1,3%
O=C(Nc1cccc(O)c1)c1cc(S(=O)(=O)N2CCCC2)ccc1Cl,-11%,4%,-16%,3,5%
CCOC(=O)c1c(-c2ccccc2)csc1NC(=O)CCN1C(=O)c2ccccc2C1=O,2%,8%,2%,0,17%
O=C(Cn1c(C(F)(F)F)nc2ccccc21)Oc1cccc(C(F)(F)F)c1,-14%,-6%,u,-13,79µM*
CCOc1cc(-c2cc(-c3ccc(N)cc3)nc(N)c2C#N)ccc1O,14µM*[quencher],u,u,-2,-1%
O=C(O)C(=O)/C(=C\c1ccc([N+](=O)[O-])cc1)c1ccc2ccccc2n1,-24%,2%,16µM*,4,45µM*
Cc1ccc(NC(=O)Nc2nnc(N(CC(C)C)CC(C)C)s2)cc1Cl,-6%,-2%,-17%,x,x
COc1ccc(CCNC(=O)c2cc(=O)[nH]c3ccc(S(=O)(=O)N4CCCCC4C)cc23)cc1OC (centres undefined),-16%,-13%,2%,x,x
CCOc1ccc(/C=C/c2nc(C#N)c(N3CCN(CC)CC3)o2)cc1,-28%,u,u,x,x
O=C(O)Cn1c2ccccc2c2n[nH]c(=S)nc21,x,x,x,1,45µM*
COc1ccc(CNC(=O)c2ccc3c(c2)NC(=O)C(C)S3)cc1 (centres undefined),-23%,u,u,-2,22µM*
Cc1nc(Nc2ccc(Cl)cc2)cc(-c2ccccc2)n1,13µM*[quencher],28µM*,21%,x,x
CCCS(=O)(=O)c1nc(S(=O)(=O)c2ccc(C)cc2)c(N2CCOCC2)s1,x,x,x,1,14%
CO/N=C(\C(=O)O)c1csc(NN=C(C)C)n1,-26%,-6%,u,-2,35µM*
CCc1ccc(Nc2n[n+](-c3ccccc3)c(-c3c(Cl)cccc3Cl)s2)cc1,x,x,x,-8,71µM*
O=C(CSc1nnc(-c2ccco2)o1)c1ccccc1,-1%,-8%,6%,1,56µM*
CCc1ccc(Nc2n[n+](-c3ccccc3)c(/C=C/c3ccccc3)s2)cc1,x,x,x,1,50µM*
Cc1cccc(C2=NN(c3ccc(Br)cc3)[C@@H](C(=O)N3CCOC3=O)[C@@H]2c2ccccc2)c1,u,3%,-20%,-5,30%
CCN1C/C(=C/c2cccs2)c2nc3ccccc3c(C(=O)O)c2C1,-17%,-6%,u,-7,45µM*
SMILES,Tau fluor counter,Tau FP inhib,Tau ThT inhib,Coupling enz,Sfp inh
Cc1ccc(Cl)cc1NS(=O)(=O)c1ccc(N2CCCCS2(=O)=O)cc1,-19%,-2%,0%,x,x
CCc1ccc(NC(=O)Nc2ccc3c(c2)N(C)C(=O)CS3)cc1,18µM*[quencher],u,-18%,1,-17%
CCOC(=O)c1ccc(N=c2ssnc2Cl)cc1,-18%,u,28µM*,2,-103%
COc1ccc(OC)c(NC(=O)Cn2c(=O)n(-c3ccc(Cl)cc3)c(=O)c3c(C)c(C)sc32)c1,-17%,-16%,5%,x,x
O=C(OCC(=O)N(C1CCCCC1)C1CCCCC1)c1ccccc1O,x,x,x,0,-4%
COCCNC(=S)N(CCc1c(C)[nH]c2ccccc12)Cc1ccco1,u,u,-13%,-2,17%
